Assay results from PubChem BioAssay AID1159580 (chemical genetic matrix, 2015).
Values joined by “and” are separate entries in the source; they are usually repeats but may differ in a detail not shown here. Equal entries are not always repeated. Screen size: about 5,500 compounds; about 2,000 (36%) were called active. Another 18% or so got no clear call; they are omitted. Cut-off read from the data, not from the text of the source: active = normalized growth mostly below about 0.91 (no sharp cut-off); inconclusive = no clear call, values can overlap the other calls; inactive = mostly above about 0.92. The list shows a part of the results.

Experiment: chemical genetic growth profiling, strain panel (AID 1159580);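 note: tested at 20 µM; growth read once vehicle control cultures reached saturation at 30 °C; 1 = growth at the plate median or of vehicle wells; lower values mean less growth of the strain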
Conditions: S. cerevisiae deletion strains, growth OD

Measured: normalized growth

CC1O[C@@H](Oc2c(-c3ccc(O)c(O)c3)oc3cc(O)cc(O)c3c2=O)[C@H](O)[C@H](O)[C@H]1O (some centres not stated)
inactive: locus YAL013W, strain DEP1, stronger effect = lower value 1 | locus YAL021C, strain ccr4, stronger effect = lower value 1 | locus YAL026C, strain drs2, stronger effect = lower value 0.996 | locus YAL030W, strain snc1, stronger effect = lower value 0.999 | locus YBL061C, strain skt5, stronger effect = lower value 0.993 | locus YBR009C, strain hhf1, stronger effect = lower value 0.99 | locus YBR021W, strain FUR4, stronger effect = lower value 1.01 | locus YBR023C, strain chs3, stronger effect = lower value 0.995 | locus YBR171W, strain sec66, stronger effect = lower value 0.971 | locus YBR229C, strain ROT2, stronger effect = lower value 1 | locus YBR231C, strain swc5, stronger effect = lower value 0.985 | locus YBR279W, strain paf1, stronger effect = lower value 0.995 | locus YCL011C, strain gbp2, stronger effect = lower value 0.997 | locus YCL016C, strain dcc1, stronger effect = lower value 0.993 | locus YCL029C, strain bik1, stronger effect = lower value 0.978 | locus YCL061C, strain MRC1, stronger effect = lower value 0.985 | locus YCL069W, strain vba3, stronger effect = lower value 0.991 | locus YCR088W, strain abp1, stronger effect = lower value 0.985 | locus YDL005C, strain med2, stronger effect = lower value 0.979 | locus YDL035C, strain GPR1, stronger effect = lower value 1 | locus YDL040C, strain nat1, stronger effect = lower value 0.984 | locus YDL074C, strain BRE1, stronger effect = lower value 0.965 | locus YDL101C, strain DUN1, stronger effect = lower value 0.991 | locus YDL134C, strain PPH21, stronger effect = lower value 1 | locus YDL185W, strain tfp1, stronger effect = lower value 0.956 | locus YDL192W, strain arf1, stronger effect = lower value 0.985 | locus YDR001C, strain nth1, stronger effect = lower value 0.999 | locus YDR069C, strain doa4, stronger effect = lower value 0.985 | locus YDR101C, strain arx1, stronger effect = lower value 0.999 | locus YDR137W, strain rgp1, stronger effect = lower value 1.01 | locus YDR150W, strain NUM1, stronger effect = lower value 0.998 | locus YDR159W, strain sac3, stronger effect = lower value 0.97 | locus YDR162C, strain NBP2, stronger effect = lower value 1 | locus YDR195W, strain ref2 0.967 | locus YDR297W, strain sur2, stronger effect = lower value 0.987 | locus YDR318W, strain mcm21, stronger effect = lower value 0.986 | locus YDR334W, strain swr1, stronger effect = lower value 0.995 | locus YDR335W, strain msn5, stronger effect = lower value 1 | locus YDR388W, stronger effect = lower value 0.994 | locus YDR392W, strain spt3, stronger effect = lower value 0.98 | locus YDR502C, strain sam2, stronger effect = lower value 1.01 | locus YEL003W, strain gim4, stronger effect = lower value 0.994 | locus YEL037C, strain rad23, stronger effect = lower value 0.997 | locus YEL061C, strain CIN8 (second series), stronger effect = lower value 0.995 | locus YEL061C, strain CIN8, stronger effect = lower value 0.996 | locus YER015W, strain faa2, stronger effect = lower value 0.973 | locus YER016W, strain bim1, stronger effect = lower value 0.994 | locus YER110C, stronger effect = lower value 0.993 | locus YER111C, strain swi4, stronger effect = lower value 0.997 | locus YER155C, strain BEM2 (second series), stronger effect = lower value 0.982 | locus YER155C, strain BEM2, stronger effect = lower value 0.995 | locus YER167W, strain BCK2, stronger effect = lower value 0.999 | locus YFR010W, strain ubp6, stronger effect = lower value 0.988 | locus YGL078C, strain dbp3, stronger effect = lower value 0.992 | locus YGL086W, strain mad1, stronger effect = lower value 1.03 | locus YGL167C, strain pmr1, stronger effect = lower value 0.99 | locus YGL173C, strain kem1, stronger effect = lower value 0.979 | locus YGL227W, strain vid30, stronger effect = lower value 0.979 | locus YGL240W, strain doc1, stronger effect = lower value 0.976 | locus YGL248W, strain PDE1, stronger effect = lower value 1 | locus YGL253W, strain hxk2, stronger effect = lower value 0.985 | locus YGR078C, strain PAC10, stronger effect = lower value 0.98 | locus YGR135W, strain pre9, stronger effect = lower value 0.989 | locus YGR229C, strain SMI1, stronger effect = lower value 1 | locus YGR252W, strain gcn5, stronger effect = lower value 1.18 | locus YHR013C, strain ard1, stronger effect = lower value 0.982 | locus YHR027C, strain rpn1, stronger effect = lower value 0.988 | locus YHR030C, strain SLT2, stronger effect = lower value 0.997 and 0.954 | locus YHR079C, strain IRE1 (second series), stronger effect = lower value 0.989 | locus YHR079C, strain IRE1, stronger effect = lower value 0.962 | locus YHR094C, strain hxt1, stronger effect = lower value 0.982 | locus YHR129C, strain ARP1, stronger effect = lower value 0.987 | locus YHR142W, strain chs7, stronger effect = lower value 0.995 | locus YHR200W, strain rpn10, stronger effect = lower value 0.986 | locus YIL066C, strain RNR3, stronger effect = lower value 1 | locus YIL073C, strain SPO22, stronger effect = lower value 0.95 | locus YIL125W, strain kgd1, stronger effect = lower value 0.987 | locus YIR030C, strain dcg1, stronger effect = lower value 0.991 | locus YJL092W, strain hpr5, stronger effect = lower value 0.985 | locus YJL095W, strain BCK1 (second series), stronger effect = lower value 0.998 | locus YJL095W, strain BCK1, stronger effect = lower value 0.952 and 0.984 | locus YJL115W, strain asf1, stronger effect = lower value 0.991 | locus YJL129C, strain trk1, stronger effect = lower value 1 | locus YJL134W, strain LCB3, stronger effect = lower value 0.997 | locus YJL154C, strain vps35, stronger effect = lower value 0.993 | locus YJL164C, strain tpk1, stronger effect = lower value 0.984 | locus YJL166W, strain qcr8, stronger effect = lower value 0.994 | locus YJL168C, strain set2, stronger effect = lower value 0.996 | locus YJL187C, strain SWE1 (second series), stronger effect = lower value 0.988 | locus YJL187C, strain SWE1, stronger effect = lower value 0.989 | locus YJR043C, strain POL32, stronger effect = lower value 0.987 | locus YJR066W, strain TOR1, stronger effect = lower value 0.922
